Test [1] has as its target Estrogen receptor (Homo sapiens) (UniProt P03372). Briefly: qHTS assay for small molecule agonists of estrogen receptor alpha signaling (AID 588514).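 Note: 0% = vehicle only and 100% = reference agonist; nearly all actives have a fitted effect of over 70% in size.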 In short, it runs like this:
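Fluorescence from CCF4 cleavage reports ER-alpha-driven beta-lactamase expression in HEK 293 cells treated 18 hrs at 37 C. Data normalized to 17-beta-estradiol (20 nM) and DMSO, fitted to Hill equation.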

Test [2] has as its target Glucocorticoid receptor (Homo sapiens) (UniProt P04150). In words: qHTS assay for small molecule antagonists of glucocorticoid receptor signaling (AID 588533; active = well fitted inhibition curve with a large enough effect in the signal ratio, with a control signal flat, not every such curve was filed as active; the % refers to the signal ratio; note: % is set by controls: 0 for no effect and ±100 for the full control effect). Put shortly:
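Antagonist-mode qHTS: compound titrations added to GRE-bla HeLa cells, then dexamethasone 2 nM final; 18 h, 37 C. CCF4 FRET fluorescence normalized to dexamethasone and DMSO; IC50 from Hill fit.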
(In general: qHTS replaces the single test concentration by a dilution series.)

Test [3] has as its target Peroxisome proliferator-activated receptor delta (Homo sapiens) (UniProt Q03181). Briefly: qHTS assay for small molecule agonists of peroxisome proliferator-activated receptor delta signaling (AID 588534).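 Note: 0% = DMSO basal wells and 100% = positive control agonist at 10 µM.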 In short, it runs like this:
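EC50 and efficacy values derive from Hill fits of a concentration series in a beta-lactamase reporter cell assay. Exposure is 18 hrs at 37 C, with CCF4 fluorescence as the readout.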

The target of test [4] is Thyroid hormone receptor beta (Homo sapiens) (UniProt P10828). Briefly: qHTS assay for small molecule agonists of thyroid hormone receptor beta signaling (AID 588545).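 Note: 0% = DMSO only and 100% = 10 nM T3.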 In short, it runs like this: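 Compounds were tested as agonists in TR-UAS-bla-GripTite HEK 293 cells. After 18 hrs at 37 C, CCF4 substrate was added and fluorescence read after 2 hrs at room temperature.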
Chain of Thyroid hormone receptor beta (Homo sapiens) (P10828 whole entry, looked up): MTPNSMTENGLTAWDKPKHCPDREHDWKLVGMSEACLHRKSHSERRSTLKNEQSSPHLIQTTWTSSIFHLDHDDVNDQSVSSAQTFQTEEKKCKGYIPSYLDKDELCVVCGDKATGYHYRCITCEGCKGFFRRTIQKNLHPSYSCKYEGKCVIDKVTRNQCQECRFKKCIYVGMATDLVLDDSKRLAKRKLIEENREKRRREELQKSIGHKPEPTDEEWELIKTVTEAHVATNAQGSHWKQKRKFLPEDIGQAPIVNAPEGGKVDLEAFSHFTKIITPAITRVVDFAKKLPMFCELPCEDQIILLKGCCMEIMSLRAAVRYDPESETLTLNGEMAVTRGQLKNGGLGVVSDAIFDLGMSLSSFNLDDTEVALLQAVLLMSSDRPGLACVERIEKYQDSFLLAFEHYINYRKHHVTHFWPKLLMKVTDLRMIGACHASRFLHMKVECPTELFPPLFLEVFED

A short description of test [5]: qHTS assay for small molecule antagonists of retinoid X receptor alpha signaling (AID 588546; active = well fitted inhibition curve with a large enough effect in the signal ratio, with a control signal flat, not every such curve was filed as active; the % refers to the signal ratio; note: potency is the fitted concentration of half-maximal effect). As to conditions: HEK293T RXRa-UAS-bla, beta-lactamase ratio, antagonist mode; measured here: W530 green channel, cytotoxicity proxy. In short, it runs like this: (§1)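 Beta-lactamase reporter inhibition, read as CCF4 fluorescence ratio (ex 405, em 460/530 nm) after 2 h at RT. HEK293T UAS-bla cells, 2500/well, were stimulated with 9-cis-RA at 500 or 100 nM final alongside test compound for 18 h at 37 C.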

Test [6] addresses Retinoic acid receptor RXR-alpha (Homo sapiens) (UniProt P19793). The description is as above. To be noted: HEK293T RXRa-UAS-bla, beta-lactamase ratio, antagonist mode. Put shortly: as §1
Test [7] concerns the target Thyroid hormone receptor beta (Homo sapiens) (UniProt P10828). In words: qHTS assay for small molecule antagonists of thyroid hormone receptor beta signaling (AID 588547; active = well fitted inhibition curve with a large enough effect in the signal ratio, with a control signal flat, not every such curve was filed as active; the % refers to the signal ratio;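 note: cells stimulated with 0.4 nM T3 agonist during compound exposure; series mostly up to about 77 µM; % is set by controls: 0 for no effect and ±100 for the full control effect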). As to conditions: TR-UAS-bla HEK293, beta-lactamase ratio, antagonist mode, 18 h. In short, it runs like this: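 TR-UAS-bla GripTite HEK293 cells in 2% charcoal/dextran FBS medium; compounds 0.59 nM to 92 uM with T3 at 0.4nM final, 18 h at 37 C. Beta-lactamase read by CCF4 fluorescence (460/530 nm); Hill fits gave IC50 and efficacy.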

Test [8] is described as follows: qHTS assay for small molecule activators of the p53 signaling pathway (AID 651743; active = well fitted activation curve with a large enough effect in the signal ratio, not every such curve was filed as active; the % refers to the signal ratio; note: series mostly up to about 92 µM; % of control where 0% means no effect). As to conditions: HCT-116 p53RE-bla, beta-lactamase FRET ratio, 16 h; activation: stronger effect = higher value. In short, it runs like this:
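Reporter: beta-lactamase driven by p53 response elements, stably integrated in HCT-116 cells. Cells seeded at 4,000/well, 5 h preincubation, compound (DMSO) 16 h at 37 C; B/G FRET substrate 2 h RT; fluorescence intensity read.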

Test [9] can be described thus: qHTS assay for small molecule agonists of the antioxidant response element (ARE) signaling pathway measured by Nrf2-dependant transcriptional activity - cell viability counter screen (AID 720653; active = well fitted curve in the direction sought with a large enough effect in the repeat runs; an effect the other way counts as inactive or inconclusive; note: % is set by controls: 0 for no effect and ±100 for the full control effect). To be noted: ARE-bla HepG2 viability, CellTiter-Glo ATP luminescence, 16 h; max response: stronger effect = lower value. In short, it runs like this: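 ARE-bla HepG2 cells treated with compounds for 16 h at 37C; this counter screen measures viability as intracellular ATP by CellTiter-Glo luminescence after 30 min at room temperature.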

Test [10] is described as follows: qHTS assay for cell viability of the p53RE-bla HCT-116 cell line (AID 743292; active = well fitted curve in the direction sought with a large enough effect; an effect the other way counts as inactive or inconclusive; note: nearly all actives have a fitted effect of over 55% in size; note: potency is the fitted concentration of half-maximal effect). In short, it runs like this: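 Luminescent ATP quantitation (CellTiter-Glo) served as the viability read-out; reagent was added after 16 h compound exposure at 37 C and read after 30 min at room temperature. Cells: p53RE-bla HCT-116, 4,000 per well.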
The target in test [11] is Vitamin D3 receptor (Homo sapiens) (UniProt P11473). Briefly: qHTS assay for small molecule antagonists of vitamin D receptor signaling (AID 588541).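 Note: receptor activated by calcitriol during compound treatment; series mostly up to about 77 µM; % is set by controls: 0 for no effect and ±100 for the full control effect.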 Put shortly: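 VDR-UAS-bla HEK293T cells in 2% charcoal-stripped FBS were stimulated with 1-alpha,25-dihydroxyvitamin D3 (3 nM final) plus compound for 16 h at 37 C. The beta-lactamase CCF4 readout was normalized to 50 nM agonist and DMSO, and Hill fits gave IC50.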
Chain of Vitamin D3 receptor (Homo sapiens) (P11473 whole entry, looked up): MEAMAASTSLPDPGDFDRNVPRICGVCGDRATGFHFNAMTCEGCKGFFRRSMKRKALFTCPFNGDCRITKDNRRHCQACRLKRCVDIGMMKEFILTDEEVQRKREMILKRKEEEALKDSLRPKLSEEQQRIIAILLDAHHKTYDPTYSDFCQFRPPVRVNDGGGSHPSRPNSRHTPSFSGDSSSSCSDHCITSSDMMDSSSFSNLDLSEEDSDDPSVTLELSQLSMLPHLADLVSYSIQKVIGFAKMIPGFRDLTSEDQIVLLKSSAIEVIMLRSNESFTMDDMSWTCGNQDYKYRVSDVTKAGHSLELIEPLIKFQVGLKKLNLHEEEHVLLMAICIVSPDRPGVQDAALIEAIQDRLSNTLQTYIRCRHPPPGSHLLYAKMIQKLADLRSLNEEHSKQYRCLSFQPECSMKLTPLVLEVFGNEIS

A short description of test [12]: qHTS assay for environmental chemicals that activate the Aryl hydrocarbon Receptor (AhR) signaling pathway (AID 651777; active = well fitted curve in the direction sought with a large enough effect; an effect the other way counts as inactive or inconclusive; note: % of control where 0% means no effect; nearly all actives have a fitted effect of over 15% in size). As to conditions: 1A2-DRE human hepatoma cells, luciferase, 24 h; activation: stronger effect = higher value. In short, it runs like this:
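Luminescence read-out: One-Glo added for 30 min at RT after 24 hr compound treatment (37 C, 5% CO2) of human hepatoma cells expressing a DRE/CYP1A2 promoter–luciferase reporter; increased signal indicates AhR activation.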

Test [13] in a line: qHTS assay for small molecule agonists of the antioxidant response element (ARE) signaling pathway measured by Nrf2-dependant transcriptional activity (AID 720636; active = well fitted curve in the direction sought with a large enough effect in the repeat runs; an effect the other way counts as inactive or inconclusive;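 note: HepG2 cells with an ARE-driven luciferase reporter; % of control where 0% means no effect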). In short, it runs like this:
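HepG2 ARE-luc reporter line, 1% dialyzed FBS; 6 hr attachment at 37 C, compound pinned in, 16 hr at 37 C/5% CO2; ONE-Glo, 30 min RT, luminescence read.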

Test [14] can be described thus: qHTS assay for cell viability of HEK293 cells (AID 743288; active = well fitted curve in the direction sought with a large enough effect; an effect the other way counts as inactive or inconclusive; note: % is set by controls: 0 for no effect and ±100 for the full control effect; nearly all actives have a fitted effect of over 50% in size). To be noted: ATP luminescence (CellTiter-Glo), 18 h; max response: stronger effect = lower value. In short, it runs like this:
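After 18 h compound exposure at 37 C, parental HEK293 cells (2,000/well) are lysed with CellTiter-Glo and luminescence is read following 30 min at room temperature.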

Test [15] can be described thus: qHTS assay for small molecule antagonists of peroxisome proliferator-activated receptor delta signaling (AID 588535; active = well fitted inhibition curve with a large enough effect in the signal ratio, with a control signal flat, not every such curve was filed as active; the % refers to the signal ratio;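 for max response: cells co-treated with a PPAR-delta agonist as stimulator during compound exposure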). To be noted: HEK293T PPARd-UAS-bla, beta-lactamase FRET ratio, 18 h; 460 nm channel. In short, it runs like this: (§2)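 Beta-lactamase reporter read-out (405 nm excitation, 460/530 nm emission) after CCF4 loading for 2 hrs at RT. HEK293T PPAR-delta-UAS-bla cells, 2% charcoal/dextran FBS, compounds for 18 hrs at 37 C. Hill fit gave IC50 and efficacy.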

Test [16] concerns the target Peroxisome proliferator-activated receptor delta (Homo sapiens) (UniProt Q03181). The test is described as above. In short, it runs like this:
as §2

In test [17] the target is Retinoic acid receptor RXR-alpha (Homo sapiens) (UniProt P19793). In words: qHTS assay for small molecule agonists of retinoid X receptor alpha signaling (AID 588544).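 Note: 0% = DMSO basal wells and 100% = reference agonist.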
Chain of Retinoic acid receptor RXR-alpha (Homo sapiens) (P19793 whole entry, looked up): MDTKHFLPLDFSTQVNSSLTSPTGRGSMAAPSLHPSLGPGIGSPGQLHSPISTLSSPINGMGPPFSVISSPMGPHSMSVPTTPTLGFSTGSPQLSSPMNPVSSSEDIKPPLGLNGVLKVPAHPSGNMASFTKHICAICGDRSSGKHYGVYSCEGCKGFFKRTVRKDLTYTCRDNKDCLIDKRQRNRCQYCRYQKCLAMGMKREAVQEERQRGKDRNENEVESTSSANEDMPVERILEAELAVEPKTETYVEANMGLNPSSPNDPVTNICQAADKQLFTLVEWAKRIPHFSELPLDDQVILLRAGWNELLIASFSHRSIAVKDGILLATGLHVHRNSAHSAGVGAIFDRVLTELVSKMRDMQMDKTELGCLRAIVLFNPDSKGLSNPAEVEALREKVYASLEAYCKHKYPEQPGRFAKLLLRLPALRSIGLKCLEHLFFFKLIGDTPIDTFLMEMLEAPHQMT
Test [18] addresses Peroxisome proliferator-activated receptor alpha (Homo sapiens) (UniProt Q07869). In words: qHTS assay for small molecule agonists of the peroxisome proliferator-activated receptor alpha (PPARalpha) signaling pathway (AID 651778; active = well fitted curve in the direction sought with a large enough effect; an effect the other way counts as inactive or inconclusive; note: % of control where 0% means no effect). As to conditions: PathHunter PPARalpha complementation, chemiluminescence, 6 h; max response: stronger effect = higher value. In short, it runs like this:
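Enzyme-fragment complementation assay in which ligand-bound PPARalpha translocates and forms an active enzyme that generates chemiluminescence. Cells were plated overnight, exposed to compound for 6 hr at 37 C, and then given detection reagent for 60 min at room temperature.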

The target in test [19] is Nuclear receptor subfamily 1 group I member 2 (Rattus norvegicus) (UniProt Q9R1A7). In words: qHTS assay for small molecule activators of the rat pregnane X receptor (rPXR) signaling pathway (AID 651751; call rule not given here; note: 0% is about no effect). As to conditions: rPXR reporter cells, luciferase (One-Glo), 24 h.
Chain of Nuclear receptor subfamily 1 group I member 2 (Rattus norvegicus) (Q9R1A7 whole entry, looked up): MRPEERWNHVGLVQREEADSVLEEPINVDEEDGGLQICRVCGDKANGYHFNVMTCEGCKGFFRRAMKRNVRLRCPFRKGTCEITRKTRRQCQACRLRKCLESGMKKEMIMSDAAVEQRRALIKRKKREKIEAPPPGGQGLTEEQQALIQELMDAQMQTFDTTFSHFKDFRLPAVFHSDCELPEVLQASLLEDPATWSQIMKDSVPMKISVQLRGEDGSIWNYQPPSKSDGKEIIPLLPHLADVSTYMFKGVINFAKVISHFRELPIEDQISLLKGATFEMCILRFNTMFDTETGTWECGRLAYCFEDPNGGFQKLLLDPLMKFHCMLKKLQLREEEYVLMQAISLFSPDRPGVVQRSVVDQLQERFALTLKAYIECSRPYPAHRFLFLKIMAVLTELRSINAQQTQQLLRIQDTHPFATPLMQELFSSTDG
Test [20] can be described thus: qHTS assay for small molecule activators of the nuclear factor-kappa B (NF-kB) signaling pathway (AID 651749; active = well fitted activation curve with a large enough effect in the signal ratio; the % refers to the signal ratio; note: series mostly up to about 77 µM; % of control where 0% means no effect). As to conditions: NF-kB-bla ME-180 cells, beta-lactamase FRET ratio, 16 h; activation: stronger effect = higher value. Put shortly: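 NF-kB-bla ME-180 cells, 2,000/well; 23 nL compound or DMSO pinned; 16 hr, 37C/5% CO2; beta-lactamase FRET read-out.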

Where “and” joins values, the source holds several entries; their conditions need not be identical. Identical values can stand only once. Inconclusive results are not listed. Calls of active or inactive are those of the source. Unless noted, calls come from the whole dose curve.

Chain of Peroxisome proliferator-activated receptor alpha (Homo sapiens) (Q07869 whole entry, looked up, the tested form may be a part): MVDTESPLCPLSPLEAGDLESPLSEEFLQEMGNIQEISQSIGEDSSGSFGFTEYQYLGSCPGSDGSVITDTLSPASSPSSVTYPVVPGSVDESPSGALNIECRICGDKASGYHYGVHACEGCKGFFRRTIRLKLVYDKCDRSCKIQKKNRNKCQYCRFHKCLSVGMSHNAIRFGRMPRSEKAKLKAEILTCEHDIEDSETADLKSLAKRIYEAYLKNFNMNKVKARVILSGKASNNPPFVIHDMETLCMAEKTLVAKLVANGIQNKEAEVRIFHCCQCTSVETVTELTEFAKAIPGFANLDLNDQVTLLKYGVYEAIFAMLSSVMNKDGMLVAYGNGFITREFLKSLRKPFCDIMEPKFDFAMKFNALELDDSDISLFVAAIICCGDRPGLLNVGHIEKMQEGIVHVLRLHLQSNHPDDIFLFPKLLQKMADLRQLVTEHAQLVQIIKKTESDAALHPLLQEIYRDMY
Chain of Peroxisome proliferator-activated receptor delta (Homo sapiens) (Q03181 whole entry, looked up): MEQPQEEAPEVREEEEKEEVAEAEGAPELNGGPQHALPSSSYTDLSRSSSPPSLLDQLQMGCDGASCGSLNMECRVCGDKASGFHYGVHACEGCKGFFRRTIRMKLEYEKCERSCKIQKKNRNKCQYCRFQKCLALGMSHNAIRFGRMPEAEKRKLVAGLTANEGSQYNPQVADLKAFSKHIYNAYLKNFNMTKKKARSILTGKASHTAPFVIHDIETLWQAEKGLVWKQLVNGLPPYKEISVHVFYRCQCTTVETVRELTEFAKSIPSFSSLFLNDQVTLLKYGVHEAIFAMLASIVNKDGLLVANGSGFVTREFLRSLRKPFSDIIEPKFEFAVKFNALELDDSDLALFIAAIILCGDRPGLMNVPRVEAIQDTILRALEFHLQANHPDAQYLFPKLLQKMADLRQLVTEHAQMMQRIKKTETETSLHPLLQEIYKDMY
Chain of Glucocorticoid receptor (Homo sapiens) (P04150 whole entry, looked up): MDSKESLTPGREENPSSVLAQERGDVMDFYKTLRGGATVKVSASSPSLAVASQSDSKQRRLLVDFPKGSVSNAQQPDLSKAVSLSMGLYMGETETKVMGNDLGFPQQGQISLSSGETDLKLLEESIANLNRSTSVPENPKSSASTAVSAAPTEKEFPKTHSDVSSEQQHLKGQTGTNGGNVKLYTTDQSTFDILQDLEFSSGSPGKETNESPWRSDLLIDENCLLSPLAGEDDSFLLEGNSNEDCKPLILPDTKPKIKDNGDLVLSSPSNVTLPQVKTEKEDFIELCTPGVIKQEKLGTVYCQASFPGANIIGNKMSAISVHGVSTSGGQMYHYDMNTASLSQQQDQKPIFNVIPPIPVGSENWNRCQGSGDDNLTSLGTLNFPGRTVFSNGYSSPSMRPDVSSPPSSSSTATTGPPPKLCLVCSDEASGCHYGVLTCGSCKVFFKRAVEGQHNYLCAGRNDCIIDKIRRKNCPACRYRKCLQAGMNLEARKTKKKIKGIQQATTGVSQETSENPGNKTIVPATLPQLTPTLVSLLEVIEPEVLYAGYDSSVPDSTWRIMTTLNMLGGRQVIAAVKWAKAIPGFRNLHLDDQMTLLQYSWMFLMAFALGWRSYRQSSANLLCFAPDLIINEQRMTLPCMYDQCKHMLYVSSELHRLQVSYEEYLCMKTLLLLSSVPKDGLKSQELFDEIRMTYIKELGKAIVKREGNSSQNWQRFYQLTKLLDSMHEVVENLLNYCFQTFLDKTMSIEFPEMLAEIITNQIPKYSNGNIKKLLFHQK
Chain of Estrogen receptor (Homo sapiens) (P03372 whole entry, looked up): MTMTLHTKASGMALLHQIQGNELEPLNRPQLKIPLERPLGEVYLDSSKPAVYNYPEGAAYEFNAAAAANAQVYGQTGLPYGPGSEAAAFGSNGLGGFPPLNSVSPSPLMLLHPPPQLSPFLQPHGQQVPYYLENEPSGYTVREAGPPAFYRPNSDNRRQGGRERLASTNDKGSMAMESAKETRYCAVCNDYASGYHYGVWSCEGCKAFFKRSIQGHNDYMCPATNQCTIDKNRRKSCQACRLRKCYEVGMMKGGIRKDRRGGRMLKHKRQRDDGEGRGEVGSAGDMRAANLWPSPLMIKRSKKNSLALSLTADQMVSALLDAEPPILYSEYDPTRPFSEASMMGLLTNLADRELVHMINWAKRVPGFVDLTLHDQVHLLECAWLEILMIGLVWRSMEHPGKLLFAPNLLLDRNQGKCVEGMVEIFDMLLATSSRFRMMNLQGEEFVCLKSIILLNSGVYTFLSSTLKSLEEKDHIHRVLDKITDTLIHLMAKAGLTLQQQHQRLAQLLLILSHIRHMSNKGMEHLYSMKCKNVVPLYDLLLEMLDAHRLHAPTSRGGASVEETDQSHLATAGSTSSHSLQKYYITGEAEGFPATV

Regarding `CC(C)(C)[C@@H](O)/C(=C\c1ccc(Cl)cc1Cl)n1cncn1`, the Potency entry in test [1], in [2], in [4] and in test [10] was “inactive” each time. Moreover, in test [3], the call was inactive. Further, the values for the max response in test [5] and in test [9] were 18.6% and 6.93% (inactive), respectively. Besides, the Potency in test [6] was 44.7 µM (active). Further, the activity change % (negative = inhibition) in test [7] was -11.6% (inactive). In test [8], the activation was -3.2% (inactive).
For `CC(C)OC(=O)C(O)(c1ccc(Br)cc1)c1ccc(Br)cc1`, the Potency result in test [1], in [11] and in [13] was “inactive” throughout. Also, the activation in [12] is 8.09% (inactive). Moreover, the values for the max response in [9] and in test [14] were -7.97% (inactive) and -24.4% (inactive), respectively. Moreover, in test [10], the Potency is 70.8 µM (active).
As for `O=C(O)C(F)(F)C(F)(F)C(F)(F)C(F)(F)C(F)(F)C(F)(F)C(F)(F)C(F)(F)F`, the Potency entry in test [1], in [2], in [16], in [11], in test [17] and in test [4] was “inactive” in each case. In addition, the Potency result in test [13] and in test [10] was “inactive” each time. In test [3], the call was inactive. In addition, the max response is -4.97% and -33.9% in [15]; -12.8% and -2.74% in test [5]; 2.77% (inactive) and -39.3% (inactive) in [6]; -1.46% (inactive) and 5.33% (inactive) in test [18]; 4.68% (inactive) and -1.78% (inactive) in test [9]; -7.25% (inactive) and -13% (inactive) in test [14]. Moreover, the max response in test [19] was 1.17% (inactive) and 2.66% (inactive). The activity change % (negative = inhibition) in [7] was 1.6% (inactive) and 0.325% (inactive). Besides, the activation is 1.7% (inactive) in test [8]; 2.07% (inactive) and 1.12% (inactive) in [12].
Turning to `Brc1ccc(Oc2ccccc2)cc1`, the Potency entry in test [1], in [2], in [16], in [11], in [17] and in [13] was “inactive” throughout. Also, in test [10], the Potency result is “inactive”. Moreover, in test [3], the compound was classed as inactive. The max response was 2.82% in test [15]; -7.34% in test [5]; 1.13% (inactive) in [6]; -0.584% (inactive) in test [18]; -10.2% (inactive) in [9]; -5.38% (inactive) in test [14]. The max response in test [19] is -2.47% (inactive). For the same compound, the activity change % (negative = inhibition) in test [7] was -9.48% (inactive). Moreover, the activation in [8] was 1.17% (inactive); in test [20] it was -2.79% (inactive); in [12] it was -0.643% (inactive).
For `CC(C)N(C(=O)COc1nnc(C(F)(F)F)s1)c1ccc(F)cc1`, the Potency result in [1], in [2], in test [16], in test [4] and in [10] was “inactive” each time. In test [3], the result was inactive. The max response is -37.1% in [15]; -0.147% (inactive) in test [18]; -9% (inactive) in test [9]; -8% (inactive) in [14]; -3.84% (inactive) in [19]. In test [7], the activity change % (negative = inhibition) is -0.765% (inactive). In addition, the activation was 0.0644% (inactive) in test [8], -1.4% (inactive) in test [20] and -0.614% (inactive) in test [12].
As for `O=C(Nc1ccccc1)Nc1cnns1`, the Potency result in [1], in test [2], in test [16], in test [11], in test [4] and in [10] was “inactive” throughout. Further, in test [3], the compound was called inactive. Also, the max response in test [15] was -10.7%; in test [5] it was 1.32%; in test [6], -46.6% (inactive); in test [18], 0.0118% (inactive); in [9], -2.01% (inactive); in test [14], -16.6% (inactive). For the same compound, the activity change % (negative = inhibition) in test [7] is 24.1% (inactive). Also, the activation is 2.3% (inactive) in test [8] and 0.693% (inactive) in [20].
